Assay outcomes from PubChem.
a7 integrin act = qHTS for Activators of Integrin-Mediated Alleviation for Muscular Dystrophy; alpha7betagal myoblasts, beta-gal FDG fluorescence, 48 h; Potency, µM (top dose mostly 38.3 µM), most hits filed as activators; 0.064% of 350,000 active; further: nearly all actives have a fitted effect of over 60% in size
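alpha7betagal+/- myoblasts (passage 13, 250/well) treated 48 h at 37C with compounds at 1:260 dilution of DMSO stock. Lysed, then beta-galactosidase activity read as FDG fluorescence (ex 480/em 540) after 30 min, with pre-read for autofluorescence.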
IL-2 act = qHTS of IL-2 Activators; activation, % (series mostly up to about 46 µM); AID 652025, 2013; IL-2 activation reporter assay, cell-based qHTS; stimulated with anti-CD3/CD4/CD28 beads; in transgenic mouse T cells; 0.065% of 360,000 active; in the data active means activation above about 50%; inconclusive means mostly about 30% to 49%
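Screening format: compound pinned onto unstimulated transgenic mouse T cells, 60 min incubation, then anti-CD3/anti-CD4/anti-CD28 bead stimulation for 18 hours at 37 degrees C, followed by EGFP and DsRed detection.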
BRCA1 expr up = qHTS Assay to Identify Small Molecule Activators of BRCA1 Expression | MCF7-BRCA1-FFLuc reporter, luminescence, 48 h; response scale: scaled: vehicle 0%, 10 µM genistein 100% | Potency, µM (highest dose often 46.1 µM), usual class: activators | AID 624202, 2012 | 1.1% of 380,000 active; further: nearly all actives have a fitted effect of over 80% in size
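Luminescence from a BRCA1-driven firefly luciferase in MCF7 cells was read after 48 h compound exposure at 37 C. Data normalized against DMSO and a 10microM genistein activation control, then curve-fitted across the titration.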
BCR signal inh = qHTS Assay to Find Inhibitors of Chronic Active B-Cell Receptor Signaling; AID 493014, 2011; 0.05% of 340,000 active; ABC-DLBCL IkBa-CBG/CBR reporter, luminescence ratio, 4 h; Potency, µM (top dose mostly 46.1 µM), most hits filed as inhibitors; active means well fitted inhibition curve with a large enough effect in the signal ratio, with a control signal flat, not every such curve was filed as active; inconclusive means small, poorly fitted or top-dose-only effect, or effect the other way, or a change in a side signal; the % refers to the signal ratio
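TMD8 ABC-DLBCL cells carrying doxycycline-inducible green luciferase fused to IkappaBalpha plus unfused red luciferase were exposed to compounds (up to 46 uM) for 4 hrs at 37C. Activity came from the overlap-corrected green/red luminescence ratio.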
Nrf2 activator = qHTS of Nrf2 Activators; AREc32 ARE-luciferase reporter (MCF7-derived line), luminescence, 24 h; Potency, µM (titrated, usually from 46.1 µM), hits mostly activators; AID 624171, 2012; 0.31% of 410,000 active; further: nearly all actives have a fitted effect of over 65% in size
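Luminescent ARE reporter assay in AREc32_Fluc cells: overnight plating at 37 deg C, 24 hr compound incubation, Steady-Glo added, 30 min RT before reading.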
N370S GC mod = qHTS Assay for Inhibitors and Activators of N370S glucocerebrosidase as a Potential Chaperone Treatment of Gaucher Disease; Lysosomal acid glucosylceramidase (Homo sapiens), P04062; N370S GC spleen homogenate, 4MU-glucoside fluorescence; Potency, µM (highest dose often 59.4 µM), most hits filed as inhibitors; 0.092% of 330,000 active
Of the large screens only hits and unclear results are named; the others gave an inactive call. Hits are enriched below; roughly 1.4% of the tested compounds scored in any of these assays. Unless noted, the call rests on the fitted dose curve; in most records, active means well fitted curve in the direction sought with a large enough effect; inconclusive means small, poorly fitted or top-dose-only effect, or another doubt; inactive means no such curve, though single readings can be large; an effect the other way counts as inactive or inconclusive.

COc1ccc(/C=C/c2ccc3cccc(O)c3n2)c(OC)c1OC	BCR signal inh inconclusive, Nrf2 activator 22µM
Cn1cc([N+](=O)[O-])c(C(=O)Nc2ccc(-c3nc4ccccc4o3)cc2)n1	Nrf2 activator 5.01µM
O=C(Nc1ccc(Nc2ccccc2)cc1)c1ccccc1F	BRCA1 expr up 1.1µM, BCR signal inh inconclusive
c1ccc(N=NC2=NN(c3ccccc3)CS2)cc1	Nrf2 activator 8.9µM (no result: BCR signal inh, N370S GC mod)
COc1cccc(-c2cnc(C(O)c3ccc(C)cc3)[nH]2)c1 (centres undefined)	none (no result: a7 integrin act, BCR signal inh, N370S GC mod)
CCN1/C(=C2/SC(=S)N(NC(C)=O)C2=O)Sc2ccc(OC)cc21	none
CCCC(C(=O)NCc1cccc(Cl)c1)N1Cc2ccccc2C1=O (centres undefined)	none (no result: a7 integrin act, IL-2 act, BRCA1 expr up, BCR signal inh, N370S GC mod)
CC(O)CN(CC(C)O)c1ccc2c(c1)Cc1cc([N+](=O)[O-])ccc1-2 (centres undefined)	none (no result: BCR signal inh, N370S GC mod)
O=C(CSc1ncccn1)NCc1ccc2c(c1)OCO2	none
Cc1ccccc1CSc1cn(CCNC(=O)c2cccs2)c2ccccc12	none (no result: a7 integrin act, IL-2 act, BCR signal inh, N370S GC mod)
Cc1cccc(OCCNc2ccc(C(F)(F)F)cc2[N+](=O)[O-])c1	BRCA1 expr up 3.16µM
CC1CCN(C(=O)c2cc(-c3ccco3)on2)CC1	BCR signal inh inconclusive, Nrf2 activator 14µM
CN(CCc1nc2ccc(Cl)cc2[nH]1)Cc1nc(CC2CC2)no1	BCR signal inh inconclusive
S=C1NC2=C(CCCC2=C2SCCS2)C(c2ccccc2)N1 (centres undefined)	Nrf2 activator 22µM, N370S GC mod inconclusive
Oc1c(C=Nc2ccccc2)sc2ccccc12	Nrf2 activator 14µM
CC(=O)c1cccc(Nc2c3c(nc4nc(-c5cccs5)nn24)CCCC3)c1	none (no result: a7 integrin act, IL-2 act, BRCA1 expr up, BCR signal inh, N370S GC mod)
CCOc1ccc(N(CC(=O)Nc2ccc(C)cc2)S(C)(=O)=O)cc1	BRCA1 expr up 8.91µM
Cc1cc(NC(=O)c2ccc(NC(=O)C3CCCO3)cc2)ccc1Br (centres undefined)	BRCA1 expr up 1.1µM
CCC1CN(C(=O)Nc2ccc(C)c(F)c2)c2ccccc2S1 (centres undefined)	none (no result: a7 integrin act, IL-2 act, BRCA1 expr up, BCR signal inh, N370S GC mod)
O=C(CCOc1ccccc1)NO	none (no result: a7 integrin act, IL-2 act, BCR signal inh, Nrf2 activator, N370S GC mod)
COc1ccc(C)cc1NC(=O)C1CCN(S(=O)(=O)c2cccs2)CC1	none
CCOc1ccc(N(CC(=O)Nc2cc(C)cc(C)c2)S(C)(=O)=O)cc1	BRCA1 expr up 12.6µM
Cc1ccc(C(=O)Cn2nnc3ccccc32)cc1	BRCA1 expr up 4.5µM
O=c1[nH][nH]cc1C=Nc1ccccc1Cl	none
O=c1[nH][nH]cc1C=Nc1ccccc1O	Nrf2 activator 13µM
Cc1ccc(-n2ncc(-c3nn[nH]n3)c2N)cc1	a7 integrin act inconclusive, BCR signal inh inconclusive
O=C(Cc1cccs1)NCc1ccccc1Br	BRCA1 expr up 2.2µM
Cc1nn(-c2ccccc2)c(C)c1/C=N/NC(=O)c1cc(-c2ccc(Br)s2)[nH]n1	none
COc1ccc2c(c1)O/C(=C\c1ccccc1C)C2=O	BRCA1 expr up 13µM, BCR signal inh inconclusive
c1ccc(OCCNc2ccn3nc(-c4ccco4)cc3n2)cc1	BRCA1 expr up 14.1µM (no result: a7 integrin act, BCR signal inh, N370S GC mod)
CN=Cc1sc2ccccc2c1O	BCR signal inh inconclusive
Cc1cc(N/N=C/c2ccncc2)nc2ccccc12	a7 integrin act inconclusive, BRCA1 expr up 5.6µM
CCOc1cc(C(=S)N2CCOCC2)ccc1OS(=O)(=O)c1ccccc1	none
